# Where “and” joins values, the source holds several entries; their conditions need not be identical. Equal values may be shown once. Results filed as inconclusive are left out. A call without a number means that no potency is given here. A number with no mark means an inactive call. Calls of active or inactive are those of the source. Unless noted, calls come from the whole dose curve; as a rule, active = well fitted curve in the direction sought with a large enough effect; inconclusive = small, poorly fitted or top-dose-only effect, or another doubt; inactive = no such curve, though single readings can be large; an effect the other way counts as inactive or inconclusive.
# What was measured:
# [1] = biological target: Cellular tumor antigen p53 (Homo sapiens) (UniProt P04637); assay: Primary qHTS for small molecule compounds that upregulate eGFP-tagged delta133p53alpha (in N-terminal) cells. (AID 2060322); conditions: NCI-H358 eGFP-delta133p53alpha fluorescence, 24 h; activation: stronger effect = higher value; note: nearly all actives have a fitted effect of over 75% in size; note: potency is the fitted concentration of half-maximal effect;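 for activation: cells pre-induced with doxycycline then dosed without doxycycline; series mostly up to about 56 µM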
# Cellular tumor antigen p53 (Homo sapiens), sequence (P04637 whole entry, looked up): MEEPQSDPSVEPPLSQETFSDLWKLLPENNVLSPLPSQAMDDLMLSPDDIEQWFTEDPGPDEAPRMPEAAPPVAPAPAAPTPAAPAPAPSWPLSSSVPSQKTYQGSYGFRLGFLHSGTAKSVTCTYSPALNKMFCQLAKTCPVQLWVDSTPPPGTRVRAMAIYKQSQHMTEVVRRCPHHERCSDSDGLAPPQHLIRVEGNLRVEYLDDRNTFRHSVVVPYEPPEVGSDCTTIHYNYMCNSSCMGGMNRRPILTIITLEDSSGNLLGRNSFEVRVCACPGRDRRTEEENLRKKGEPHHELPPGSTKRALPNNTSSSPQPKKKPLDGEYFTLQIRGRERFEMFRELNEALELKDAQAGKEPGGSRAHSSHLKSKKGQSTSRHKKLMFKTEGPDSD
# How it was run: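 NCI-H358 cells pre-induced 24 h with 10 ng/ml doxycycline for eGFP-delta133p53alpha, plated dox-free and exposed 24 h at 37C to titrated compounds. Fixed, Hoechst-stained; gated GFP peak intensity by laser scanning cytometry, normalized to DMSO (0%) and 57.5 uM 5-azacytidine (100%).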
# [2] = biological target: Cellular tumor antigen p53 (Homo sapiens) (UniProt P04637); assay: Primary qHTS for small molecule compounds that upregulate eGFP-tagged delta133p53alpha (in C-terminal) cells. (AID 2060324); note: potency is the fitted concentration of half-maximal effect
# How it was run: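 Readout: filtered GFP peak intensity of gated cells (laser scanning cytometer), normalized plate-wise to intraplate controls, DMSO wells = 0% activity. Cells: NCI-H358 D133p53a-eGFP, dox 100 ng/ml 24 h beforehand, then compound 24 h, 37 °C.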
# [3] = biological target: Aldehyde dehydrogenase, mitochondrial (Homo sapiens) (UniProt P05091); assay: qHTS for Inhibitors of the Aldehyde Dehydrogenase Family (ALDH2) Validation screens (AID 2061302; active = well fitted inhibition curve with a large enough effect; title and protocol of this record describe different tests; note: potency is the fitted concentration of half-maximal effect)
# [4] = qHTS for Inhibitors of the Aldehyde Dehydrogenase Family (ALDH1A2, ALDH1A3, ALDH2, ALDH3A1) (AID 2061307); note: nearly all actives have a fitted effect of over 50% in size; for potency: test system not described further here; potency is the fitted concentration of half-maximal effect
# [5] = biological target: Retinaldehyde dehydrogenase 3 (Homo sapiens) (UniProt P47895); assay: qHTS for Inhibitors of the Aldehyde Dehydrogenase Family (ALDH1A3) Confirmatory screens (AID 2061311); note: nearly all actives have a fitted effect of over 60% in size; note: potency is the fitted concentration of half-maximal effect
# [6] = biological target: Retinaldehyde dehydrogenase 3 (Homo sapiens) (UniProt P47895); assay: qHTS for Inhibitors of the Aldehyde Dehydrogenase Family (ALDH1A3) Validation screen (AID 2061312); note: nearly all actives have a fitted effect of over 45% in size
# [7] = biological target: Retinal dehydrogenase 2 (Homo sapiens) (UniProt O94788); assay: qHTS for Inhibitors of the Aldehyde Dehydrogenase Family (ALDH1A2) Confirmation screens (AID 2061314); note: nearly all actives have a fitted effect of over 65% in size; note: potency is the fitted concentration of half-maximal effect
# [8] = BET inhibitor-based combinations targeting novel dependencies in MECOM-rearranged (r) AML: SET-2 cell line (AID 2202231); conditions: SET-2 AML cells viability, CellTiter-Glo luminescence, 48 h; viability: stronger effect = lower value, concentration not given here; note: nearly all actives have a fitted effect of over 35% in size; note: potency is the fitted concentration of half-maximal effect
# How it was run: (§1)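 AML cell lines seeded at 500 cells/well, treated with 11-point dose curves for 48 h. Viability by CellTiter-Glo luminescence, normalised to DMSO and empty wells; activity expressed as AUC and per-cell-line Z-transformed AUC.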
# [9] = BET inhibitor-based combinations targeting novel dependencies in MECOM-rearranged (r) AML: OCI-AML3 cell line (AID 2202232); conditions: Potency: OCI-AML3 viability; note: nearly all actives have a fitted effect of over 35% in size; note: potency is the fitted concentration of half-maximal effect
# How it was run: as §1
# [10] = BET inhibitor-based combinations targeting novel dependencies in MECOM-rearranged (r) AML: MV-4-11 cell line (AID 2202233); note: nearly all actives have a fitted effect of over 45% in size; note: potency is the fitted concentration of half-maximal effect
# How it was run: (§2)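 Cells at 500/well were exposed for 48 hr to MIPE v5.0 drugs as 11-point dose curves. Viability was read by CellTiter-Glo luminescence and normalized to DMSO and empty-well controls. Activity was expressed as AUC and per-cell-line Z-AUC.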
# [11] = BET inhibitor-based combinations targeting novel dependencies in MECOM-rearranged (r) AML: HNT-34 cell line (AID 2202234); note: nearly all actives have a fitted effect of over 35% in size; note: potency is the fitted concentration of half-maximal effect
# How it was run: as §2
# [12] = BET inhibitor-based combinations targeting novel dependencies in MECOM-rearranged (r) AML: UCSD-AML1 cell line (AID 2202235); note: nearly all actives have a fitted effect of over 40% in size; note: potency is the fitted concentration of half-maximal effect
# How it was run: as §2
# [13] = BET inhibitor-based combinations targeting novel dependencies in MECOM-rearranged (r) AML: AML-191 cell line (AID 2202236; note: nearly all actives have a fitted effect of over 35% in size; note: potency is the fitted concentration of half-maximal effect)
# How it was run: as §1
# [14] = biological target: Aldehyde dehydrogenase, mitochondrial (Homo sapiens) (UniProt P05091); assay: qHTS for Inhibitors of the Aldehyde Dehydrogenase Family (ALDH2) Primary screen (AID 2061308); note: nearly all actives have a fitted effect of over 55% in size
# [15] = biological target: Retinaldehyde dehydrogenase 3 (Homo sapiens) (UniProt P47895); assay: qHTS for Inhibitors of the Aldehyde Dehydrogenase Family (ALDH1A3) Primary screen (AID 2061315)
# [16] = biological target: Aldehyde dehydrogenase, mitochondrial (Homo sapiens) (UniProt P05091); assay: qHTS for Inhibitors of the Aldehyde Dehydrogenase Family (ALDH2) Confirmatory screens (AID 2061303; active = well fitted inhibition curve with a large enough effect; title and protocol of this record describe different tests; note: nearly all actives have a fitted effect of over 45% in size; note: potency is the fitted concentration of half-maximal effect)
# [17] = BET inhibitor-based combinations targeting novel dependencies in MECOM-rearranged (r) AML: AML-194 cell line (AID 2202237; note: nearly all actives have a fitted effect of over 40% in size; note: potency is the fitted concentration of half-maximal effect)
# How it was run: as §1
# [18] = biological target: Aldehyde dehydrogenase 1A1 (Homo sapiens) (UniProt P00352); assay: qHTS for Inhibitors of the Aldehyde Dehydrogenase Family (ALDH1A1) Confirmatory screens (AID 2061316); note: nearly all actives have a fitted effect of over 65% in size; note: potency is the fitted concentration of half-maximal effect
smiles,measurement,setting,value
CCc1ccc(/C=C2/SC(=S)NC2=O)cc1,activation,[1],-0.0291%
same,Potency,[2],inactive
same,Potency,[3],inactive
same,Potency,[4],inactive
same,Potency,[5],inactive
same,Potency,[6],inactive
same,Potency,[7],inactive
same,viability,[8],89.4%
same,Potency,[9],inactive
same,Potency,[10],inactive
same,Potency,[11],inactive
same,Potency,[12],inactive
same,Potency,[13],inactive
O=c1c2ccccc2nc2n1CCc1c-2[nH]c2ccccc12,activation,[1],-0.328% and 11% and -19%
same,Potency,[2],inactive
same,Potency,[3],inactive
same,Potency,[14],inactive
same,Potency,[6],inactive
same,Potency,[15],inactive
O=C(O)c1ccccc1Nc1cccc(OCc2ccc3ccccc3n2)c1,activation,[1],-13.1%
same,Potency,[2],inactive
same,Potency,[3],inactive
same,Potency,[4],7.98 µM (active)
same,Potency,[6],inactive
CS(=O)(=O)c1ccc(-n2nc(C(F)(F)F)cc2-c2ccc(F)cc2)cc1,activation,[1],-27.4% and -11.6%
same,Potency,[2],inactive
same,Potency,[3],inactive
same,Potency,[14],inactive
same,Potency,[6],inactive
same,Potency,[15],inactive
Cc1[nH]c(=O)c(C#N)cc1-c1ccncc1,activation,[1],7.4% and -9.21% and 7.59%
same,Potency,[2],inactive
same,Potency,[3],inactive
same,Potency,[16],inactive
same,Potency,[5],inactive
same,Potency,[7],inactive
same,viability,[8],118%
same,Potency,[9],inactive
same,Potency,[10],inactive
same,Potency,[12],inactive
same,Potency,[13],inactive
same,Potency,[17],inactive
CC1=C(C)C(=O)C(CCCCC#CCCCC#CCO)=C(C)C1=O,activation,[1],18.6% and 0.426%
same,Potency,[2],inactive
same,Potency,[3],5.01 µM (active)
same,Potency,[16],4.49 µM (active)
same,Potency,[4],7.12 µM (active)
same,Potency,[5],0.504 µM (active)
same,Potency,[18],1.27 µM (active)
CNS(=O)(=O)CCc1ccc2[nH]cc(C3CCN(C)CC3)c2c1,activation,[1],13.4% [middle of 4 runs]
same,Potency,[2],inactive
same,Potency,[3],inactive
same,Potency,[14],inactive
same,Potency,[6],inactive
same,Potency,[15],inactive
Fc1ccc2[nH]c(CN3CCN(c4ccccn4)CC3)cc2c1,activation,[1],-0.955%
same,Potency,[2],inactive
same,Potency,[3],inactive
same,Potency,[14],inactive
same,Potency,[6],inactive
same,Potency,[15],inactive
N[C@@H](Cn1ccc(=O)c(O)c1)C(=O)O,activation,[1],-3.82% and -8.28%
same,Potency,[2],inactive
same,Potency,[3],inactive
same,"activity change, negative = inhibition",[14],3.38% [at 5.59 µM]
same,Potency,[6],inactive
same,"activity change, negative = inhibition",[15],6.23% [at 5.59 µM]
CN1CCC2(CCN3CCc4c(oc5ccccc45)C3C2)N(C)C1=O (configuration not stated),activation,[1],-14.7%
same,Potency,[2],inactive
same,Potency,[3],inactive
same,Potency,[16],inactive
same,Potency,[4],inactive
same,Potency,[5],inactive
same,Potency,[18],inactive
Cc1cc(O)c2c(c1)C(=O)c1cc(O)cc(O)c1C2=O,activation,[1],-1.13% and -38%
same,Potency,[2],26.9 µM (active)
same,Potency,[3],3.16 µM (active)
same,Potency,[16],0.712 µM (active)
same,Potency,[5],11.3 µM (active)
same,Potency,[7],6.34 µM (active)
same,Potency,[18],2.52 µM (active)
same,Potency,[9],9.34 µM (active)
same,Potency,[10],inactive
same,Potency,[12],inactive
same,Potency,[13],16.6 µM (active)
O=C(Nc1ccc2[nH]ncc2c1)C1CCC1,activation,[1],-2.43% and 6.33%
same,Potency,[2],inactive
same,Potency,[3],inactive
same,Potency,[14],inactive
same,Potency,[6],inactive
same,Potency,[15],inactive
CCCN1C[C@H](CSC)C[C@@H]2c3cccc4[nH]cc(c34)C[C@H]21,activation,[1],7.67% and 9.97%
same,Potency,[2],inactive
same,Potency,[3],inactive
same,Potency,[14],inactive
same,Potency,[15],inactive
O=C1NC(=O)/C(=C/c2ccc3c(c2)OC(F)(F)O3)S1,activation,[1],-0.772% and -0.477%
same,Potency,[2],inactive
same,Potency,[3],inactive
same,Potency,[14],inactive
same,Potency,[15],inactive
CC(=O)/C(C)=N/O,activation,[1],-2.27%
same,Potency,[2],inactive
same,Potency,[3],inactive
same,Potency,[6],inactive
CCCCNC(=O)NS(=O)(=O)c1ccc(C)cc1,activation,[1],-35.6% and -11.9%
same,Potency,[2],inactive
same,Potency,[3],inactive
same,Potency,[6],inactive
CN[C@H](CC(=O)O)C(=O)O,activation,[1],-12.8%
same,Potency,[2],inactive
same,Potency,[3],inactive
same,Potency,[6],inactive
C[C@H](CS)C(=O)N1CCC[C@H]1C(=O)O,activation,[1],1.67% and -24.1%
same,Potency,[2],inactive
same,Potency,[3],inactive
same,Potency,[6],inactive
NC(N)=NC(N)=Nc1cccc(Cl)c1,activation,[1],-3.06%
same,Potency,[2],inactive
same,Potency,[3],inactive
same,Potency,[6],inactive
CCN(CC)CCCC(C)Nc1c2ccc(Cl)cc2nc2ccc(OC)cc12 (configuration not stated),Potency,[1],12.3 µM (active) and 11.7 µM (active)
same,Potency,[2],26.9 µM (active)
same,Potency,[3],inactive
same,Potency,[14],inactive
same,Potency,[15],inactive
same,Potency,[8],7.42 µM (active)
same,Potency,[9],7.42 µM (active)
same,Potency,[10],2.95 µM (active)
same,Potency,[11],7.42 µM (active)
same,Potency,[12],4.68 µM (active)
same,Potency,[13],7.42 µM (active)
same,Potency,[17],7.42 µM (active)
O=C(c1ccc(Cl)cc1)N1CCN(c2ccc([N+](=O)[O-])c3ncccc23)CC1,activation,[1],-9.46%
same,Potency,[2],inactive
same,Potency,[3],inactive
same,Potency,[6],inactive

# — PubChem BioAssay (NCATS)
